Screens from PubChem.
Shown are actives, neighbours in structure and some others; about 10% of the full set was active somewhere.
hNpr1 antagonist: human Npr1 receptor antagonism; actives 1.6% (n = 76,000); P16066; Potency, µM (titrated, usually from 46.3 µM), hits mostly inhibitors; HEK293 hNpr1 GloSensor cGMP, ANP-stimulated luminescence; AID 1347048; calls by dose curve; note: nearly all actives have a fitted effect of over 60% in size
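Compound pre-incubated 30 min at room temperature on GloSensor-loaded HEK293 cells stably carrying hNpr1 and the pGS-40F cGMP biosensor. Stimulation uses hNppA at 0.1 nM final; luminescence is taken at baseline and 20 min post-agonist.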
HEK293 tox: HEK 293 cell cytotoxicity. HEK 293 viability, ATP luminescence (CellTiter-Glo), 48-72 h. Potency, µM (top dose mostly 115 µM), actives largely listed as inhibitors. actives 6.6% (n = 94,000); note: nearly all actives have a fitted effect of over 60% in size
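Luminescence from cellular ATP, measured with CellTiter-Glo, indicates HEK 293 viability. Cells plated at 250 cells/well are treated with compound for 48 or 72 hr at 37 degree Celsius before reagent addition.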
NIH3T3 tox: cytotoxic compounds in NIH 3T3 cells; actives 4.3% (n = 94,000); NIH 3T3 viability, CellTiter-Glo ATP luminescence, 48-72 h; Potency, µM (titrated, usually from 96.7 µM), usual class: inhibitors; note: nearly all actives have a fitted effect of over 55% in size
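ATP-dependent luminescence (CellTiter-Glo) served as the viability signal for NIH 3T3 cells treated with compound for 48 or 72 hr at 37 °C.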
Luciferase inh: blocks purified firefly luciferase enzyme activity. Potency, µM (top dose mostly 115 µM), most hits filed as inhibitors. purified P. pyralis luciferase, luminescence, biochemical. actives 2.5% (n = 76,000); note: nearly all actives have a fitted effect of over 65% in size
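Biochemical qHTS: compound (6-point titration) added to 10uM D-luciferin plus 10uM ATP in Tris acetate pH 7.5 buffer with Mg, Tween-20 and BSA, then purified enzyme at 10nM; light output imaged.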
GPT2 inhibitor: inhibitors of human GPT2 alanine aminotransferase; Q8TD30; Recombinant GPT2, coupled pyruvate oxidase/HRP Amplex Red fluorescence; actives 0.25% (n = 100,000); Potency, µM (titrated, usually from 57.7 µM), hits mostly inhibitors; note: nearly all actives have a fitted effect of over 60% in size
Target sequence (Q8TD30 whole entry, looked up): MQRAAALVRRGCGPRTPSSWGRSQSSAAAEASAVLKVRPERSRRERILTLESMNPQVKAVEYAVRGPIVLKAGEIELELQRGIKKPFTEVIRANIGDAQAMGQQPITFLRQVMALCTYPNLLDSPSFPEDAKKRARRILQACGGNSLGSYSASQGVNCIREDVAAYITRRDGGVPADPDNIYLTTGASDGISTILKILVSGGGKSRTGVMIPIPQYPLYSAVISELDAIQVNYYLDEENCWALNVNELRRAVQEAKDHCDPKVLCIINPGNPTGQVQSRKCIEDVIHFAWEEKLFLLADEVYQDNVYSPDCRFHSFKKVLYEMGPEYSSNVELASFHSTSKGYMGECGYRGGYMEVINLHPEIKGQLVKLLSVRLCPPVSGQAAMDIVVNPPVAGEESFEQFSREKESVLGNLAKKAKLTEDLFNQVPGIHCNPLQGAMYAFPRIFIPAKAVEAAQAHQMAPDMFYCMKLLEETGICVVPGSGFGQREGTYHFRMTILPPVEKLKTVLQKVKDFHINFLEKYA
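Fluorescence of coupled pyruvate oxidase/HRP/Amplex Red system (50uM Amplex, 30 min, dark) reports pyruvate formed by GPT2. Enzyme reaction: 10ng/uL GPT2, 2mM L-alanine, 250uM a-KG, 30 min room temperature, pH 7.5; 50uM AOA control.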
Of the large screens only hits and unclear results are named; the others gave an inactive call. Unless noted, calls come from the whole dose curve; as a rule, active = well fitted curve in the direction sought with a large enough effect; inconclusive = small, poorly fitted or top-dose-only effect, or another doubt; inactive = no such curve, though single readings can be large; an effect the other way counts as inactive or inconclusive.

O=C(Cc1ccc(F)cc1)N1CCN(c2nccc(Nc3ccccc3Cl)n2)CC1	HEK293 tox 40µM, NIH3T3 tox 28µM (no result: hNpr1 antagonist, Luciferase inh)
CC(C)=CC[C@@H](O)C1=CC(=O)c2c(O)ccc(O)c2C1=O	GPT2 inhibitor 12µM (no result: hNpr1 antagonist, HEK293 tox, NIH3T3 tox, Luciferase inh)
COc1ccc(C(=O)N2CCC(CCn3c(C)cnc3-c3cccnc3)CC2)cc1	NIH3T3 tox inconclusive, GPT2 inhibitor inconclusive (no result: hNpr1 antagonist, Luciferase inh)
CNC(=O)N1CCC(C2CCN(C(=O)CCCc3ccccc3)C2)CC1 (configuration not stated)	Luciferase inh 25µM
COCC(=O)NC1CN(c2ccnc3ccnn23)C1	none (no result: hNpr1 antagonist, Luciferase inh)
Cc1nc(-c2ccc(OC3CCN(C(=O)NC(C)C)C3)cc2)no1 (configuration not stated)	HEK293 tox inconclusive
COc1ccccc1-c1cnc(NC(=O)c2ccc(F)c(Cl)c2)c2c1CCO2	HEK293 tox inconclusive, NIH3T3 tox inconclusive, Luciferase inh 17.8µM
O=C(CN1C(=O)COc2ccc(C(=O)COc3cccc(F)c3)cc21)NCc1ccc2c(c1)OCO2	none
Cc1onc(-c2cnn(C)c2NCc2ccc(C#N)cc2)c1C(=O)Nc1ccccc1	HEK293 tox inconclusive, NIH3T3 tox inconclusive
CCN1c2cc(C(=O)Nc3ccc(C)cc3)ccc2C(=O)N2CCCCCC21 (configuration not stated)	HEK293 tox 40µM, NIH3T3 tox inconclusive, Luciferase inh inconclusive
O=C(NCc1ccc(F)cc1)C1CCCN(c2nccc(Nc3ccccc3F)n2)C1 (configuration not stated)	HEK293 tox inconclusive, NIH3T3 tox 28µM (no result: hNpr1 antagonist, Luciferase inh)
O=C1Cc2c(-c3ccccc3Cl)n[nH]c2CN1CC1CCOCC1	NIH3T3 tox 89.1µM
OCCC1CN(c2ccc(-c3nc(CCCc4ccccc4)no3)cn2)CCO1 (configuration not stated)	hNpr1 antagonist inconclusive, HEK293 tox 50µM, NIH3T3 tox inconclusive
COc1ccc(-c2cc(N3CCCC(NC(=O)c4cccc(C)c4)C3)n[nH]2)cc1 (configuration not stated)	HEK293 tox 45µM, NIH3T3 tox inconclusive, Luciferase inh 10µM, GPT2 inhibitor inconclusive
O=C(NCCC1CCN(C(=O)Nc2cc(F)cc(F)c2)CC1)c1ccccc1	HEK293 tox inconclusive, Luciferase inh 28µM
COc1ccccc1Nc1ccnc(N2CCC(NC(=O)c3ccccc3OC)CC2)n1	HEK293 tox inconclusive, NIH3T3 tox inconclusive (no result: hNpr1 antagonist, Luciferase inh)
Cc1ccc(-c2cnc([C@@H]3COCCN3Cc3ccncc3)[nH]2)cc1	none
CCc1cccc2c(C(CC(=O)N3CCCCC3)c3cccc(C)c3)c[nH]c12 (configuration not stated)	HEK293 tox inconclusive
CCCc1cc(N2CCC(N[C@@H]3CCNC3)CC2)nc(C)n1	none
CNC(=O)[C@@H]1C[C@@H](n2cc(CNC(=O)Nc3ccc(Cl)cc3C)nn2)CN1	HEK293 tox 35µM
CCN1C(=O)C2(CCN(S(=O)(=O)c3ccc(Cl)cc3C)CC2)c2ccccc21	HEK293 tox 10µM, NIH3T3 tox inconclusive
Cc1nc(C)c(C(=O)N2CC(Oc3cccc(-c4nc(-c5ccccc5)no4)c3)C2)s1	HEK293 tox 40µM, NIH3T3 tox inconclusive, Luciferase inh inconclusive
O=C(c1cccc(Cl)c1)N1Cc2ccccc2CC2(CCCN2Cc2ccncc2)C1 (configuration not stated)	HEK293 tox inconclusive, NIH3T3 tox inconclusive (no result: hNpr1 antagonist, Luciferase inh)
O=C(c1ccccc1Cl)N1CCc2nc(-c3ccc(Cl)cc3)nc(-c3ccccc3)c2C1	HEK293 tox 25µM, NIH3T3 tox inconclusive, Luciferase inh inconclusive
O=C(NCc1ccc2c(c1)OCO2)C1CC(c2ccccc2)CN(C(=O)c2ccccc2F)C1 (configuration not stated)	HEK293 tox inconclusive, NIH3T3 tox inconclusive
O=C(NCCNC(=O)c1cccc(-c2ccsc2)c1)Nc1ccc(Cl)cc1	HEK293 tox inconclusive, NIH3T3 tox inconclusive (no result: hNpr1 antagonist, Luciferase inh)
CC(CCc1ccccc1)NC(=O)C1CN(C2CCCCC2)C(=O)N1 (configuration not stated)	HEK293 tox inconclusive, NIH3T3 tox inconclusive (no result: hNpr1 antagonist, Luciferase inh)
COc1ccc(-c2cc(N3CCC(NC(=O)c4ccc(Cl)s4)CC3)n[nH]2)cc1	HEK293 tox 25µM, NIH3T3 tox inconclusive
COc1ccc(C(=O)N2CCCN(S(C)(=O)=O)c3ccccc32)c(C)c1	none
O=C(NC1CCCN(c2cc(-c3ccc(F)cc3)[nH]n2)C1)c1ccc(Br)o1 (configuration not stated)	HEK293 tox 32µM, NIH3T3 tox inconclusive, Luciferase inh inconclusive
COc1ccc(NC(=O)[C@@H]2C[C@@H](c3cccc(C(F)(F)F)c3)N(C)C2)c(C)c1	HEK293 tox inconclusive, NIH3T3 tox inconclusive
CC1(c2ccccc2)N(Cc2ncccn2)C(=O)OC12CCN(C(=O)Cc1ccc(Cl)cc1)CC2 (configuration not stated)	NIH3T3 tox inconclusive
Cc1ccc(C(=O)N(CC(C)C)CC2CN(C(=O)c3ccc(Cl)c(Cl)c3)CCO2)cc1 (configuration not stated)	HEK293 tox 44.7µM, NIH3T3 tox inconclusive
COc1cccc(-c2c(C(=O)NCc3cccnc3)nc3sccn23)c1	none (no result: hNpr1 antagonist, Luciferase inh)
CC1(COc2cccnc2)COc2ccc(C(=O)Nc3cccc(Cl)c3)cc2N1 (configuration not stated)	hNpr1 antagonist 28µM, HEK293 tox 22µM, NIH3T3 tox inconclusive, Luciferase inh inconclusive, GPT2 inhibitor inconclusive
Cn1ncc2c(C(=O)NCC(F)F)cc(-c3ccccc3F)nc21	NIH3T3 tox inconclusive (no result: hNpr1 antagonist, Luciferase inh, GPT2 inhibitor)
O=S(=O)(N[C@H]1[C@H](O)[C@H](O)C[C@@H]1c1ccc(C(F)(F)F)cc1)c1ccc(F)cc1	HEK293 tox 70.8µM, NIH3T3 tox inconclusive
Fc1ccc(CN2CCNc3cnc(OCc4cccnc4)cc3C2)cc1F	hNpr1 antagonist inconclusive, HEK293 tox inconclusive, NIH3T3 tox inconclusive
COc1cccc(-c2ccc(C(=O)N3CCC(C(=O)NC4CCCC4)CC3)cc2)c1	HEK293 tox inconclusive, NIH3T3 tox inconclusive (no result: hNpr1 antagonist, Luciferase inh)
CC(C)(C)CNC1(Cc2cc(COc3ccccc3)on2)COC1	HEK293 tox inconclusive, NIH3T3 tox inconclusive, GPT2 inhibitor inconclusive
Cc1nc(-c2ccc(OC3CCN(C(=O)c4nn(C)c5ccccc45)C3)cc2)no1 (configuration not stated)	HEK293 tox 45µM, NIH3T3 tox inconclusive
CN1c2cc(C(=O)Nc3cccc(C#N)c3)ccc2C(=O)N2CCCCC21 (configuration not stated)	HEK293 tox inconclusive, NIH3T3 tox inconclusive, Luciferase inh inconclusive
CC(C)CCN1CCC(N2CCN(C(=O)CCCc3ccccc3)CC2)C1=O (configuration not stated)	HEK293 tox inconclusive
